Assay outcomes as filed in PubChem.
ST2 IL33 inh – IL1RL1 inhibition; Q01638; AlphaLISA ST2-Fc/biotin-IL-33 interaction, 1 h; inhibition, % for hits at 17 µM; hit rate 2.3% among 78,000; AID 1259354; in the data active means inhibition above about 30%
Target sequence (Q01638 whole entry, looked up): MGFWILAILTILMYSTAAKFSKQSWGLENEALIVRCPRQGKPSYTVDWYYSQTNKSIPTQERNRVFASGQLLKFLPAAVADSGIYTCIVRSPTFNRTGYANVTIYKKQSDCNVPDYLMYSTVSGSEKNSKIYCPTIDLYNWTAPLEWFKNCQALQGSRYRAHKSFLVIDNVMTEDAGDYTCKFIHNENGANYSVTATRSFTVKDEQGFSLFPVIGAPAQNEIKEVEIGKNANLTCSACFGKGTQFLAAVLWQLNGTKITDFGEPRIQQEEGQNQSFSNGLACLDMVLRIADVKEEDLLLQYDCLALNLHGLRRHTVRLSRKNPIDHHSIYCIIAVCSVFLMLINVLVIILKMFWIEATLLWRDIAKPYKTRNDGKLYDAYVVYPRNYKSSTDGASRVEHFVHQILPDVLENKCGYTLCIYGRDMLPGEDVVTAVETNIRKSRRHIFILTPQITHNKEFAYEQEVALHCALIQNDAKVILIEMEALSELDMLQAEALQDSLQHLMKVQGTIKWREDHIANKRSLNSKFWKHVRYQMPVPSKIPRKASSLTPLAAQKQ
* marks the source's active call; other numbers are inactive results; i = inactive. This excerpt belongs to a sample that is enriched for hits.

SMILES	ST2 IL33 inh
CCOC(=O)Cn1c(=O)oc2cc(Cl)ccc21	i
Cc1ccccc1CCC1CCCN(C(=O)Cc2c(C)[nH]c(=O)[nH]c2=O)C1 (stereo not given)	i
Cc1ccc(Cl)cc1NS(=O)(=O)c1cccc2c1C(=O)c1ccccc1C2=O	44%*
CCc1nc(SCC(=O)NC(C)C(=O)Nc2ccc(F)cc2C)n[nH]1 (stereo not given)	i
COc1cccc(C(=O)Nc2c(-c3cccs3)nc3ccccn23)c1OC	i
CC1=NN(c2cccc(Cl)c2)C(=O)/C1=C\c1ccc(-c2cc([N+](=O)[O-])ccc2O)o1	91%*
O=C(COC(=O)c1ccccc1O)c1ccc(Br)cc1	90%*
CCOC(=O)C1(Cc2ccc(Cl)cc2)CCN(C2CCSC2)CC1 (stereo not given)	i
CSc1nc(N)nc(SCC(=O)c2ccc(F)cc2)c1C#N	i
O=C(O)CCC(=O)Nc1ccccc1C#Cc1ccccc1	i
Cc1ccc(-c2[nH]nc3c2C(c2ccccc2F)C(C#N)=C(N)O3)cc1 (stereo not given)	i
O=C(Cn1c(=O)sc2ccccc21)N1CCN(Cc2ccc3c(c2)OCO3)CC1	i
Cc1ccc(N2C(=O)CC(Sc3nc4ccccc4o3)C2=O)cc1 (stereo not given)	i
O=C(Nc1cccc(Cl)c1)C(O)c1ccccc1 (stereo not given)	i
N#C/C(=C\c1cccs1)c1nc(-c2cccs2)cs1	64%*
COc1ccc(CN2C[C@H](O)C[C@H]2c2nc(-c3ccncc3)no2)cc1	i
COc1ccc2oc(=Nc3ccc(Cl)cc3Cl)c(C(=O)NC(C)=O)cc2c1	33%*
COc1cc2c(cc1OC)C(C(=O)N1CCC(C(N)=O)CC1)C(c1ccccc1F)N(C)C2=O (stereo not given)	i
Cc1cccc(Nc2nc(O)c(C3=c4cc(Br)ccc4=NC3=O)s2)c1C	42%*
CCCCNCC(=O)c1c[nH]c2ccccc12	i
COc1ccc(N2C(=O)C3C(c4ccc(F)cc4)OC4(C(=O)c5ccccc5C4=O)C3C2=O)cc1 (stereo not given)	i
COc1ccc(N=Cc2cc(Cl)cc([N+](=O)[O-])c2O)cc1Cl	i
OC[C@@H]1O[C@H](CN(Cc2ccccn2)Cc2ccccn2)[C@H](N2CCN(c3ccc(F)cc3)CC2)[C@@H]1O	i
c1ccc(CCc2noc(CN3CCN(c4nc5ccccc5s4)CC3)n2)cc1	i
O=C(O)CCc1nn2c3ccccc3n(CC(=O)c3ccc(Cl)cc3)c2nc1=O	i
SMILES	ST2 IL33 inh
CCCCc1nc(-c2nccn2C(C)c2nc(CC)no2)c(Cl)[nH]1 (stereo not given)	i
CCCOc1ccccc1NC(=O)CC1Sc2ccc(C(F)(F)F)cc2NC1=O (stereo not given)	i
Oc1ccc(-c2[nH]ncc2Oc2ccccc2)c(O)c1O	51%*
COc1cc(CC(=O)O)c([N+](=O)[O-])cc1OC	i
O=C(Nc1c2c(nn1-c1ccc(Cl)cc1)CSC2)c1ccc(Br)cc1	i
CCCCOc1ccc(S(=O)(=O)N2CCSC2c2cc(OC)ccc2OC)cc1 (stereo not given)	i
Cc1cc(NCCO)n2c(nc3ccccc32)c1C#N	i
CC(=O)Nc1cccc(C(=O)O)c1	i
O=C(CSc1ncc(-c2ccccc2)[nH]1)Nc1nc(-c2ccc(Br)cc2)cs1	i
COc1cc(CN2CCN(c3cccc(C)c3C)CC2)cc([N+](=O)[O-])c1O	i
CC1(C)CC(=O)C2=C(C1)OC1=C(C(=O)CC(C)(C)C1)C2c1ccc(OCc2ccccc2)cc1	i
C=CCNC(=O)c1cc2c(=O)n3cccc(C)c3nc2n(CCCn2ccnc2)c1=N	31%*
Cc1[nH]c2ccc(Cl)cc2c(=O)c1CN1CCOCC1	i
CCc1nnc(NC(=O)CSc2nc(-c3cccs3)cc(C(F)(F)F)c2C#N)s1	i
CCOc1cc2c(cc1OCC)C1C(C(=O)NCc3cccs3)c3ccccc3C(=O)N1CC2 (stereo not given)	i
Cc1ccc2nc(SCC(=O)N3CCc4c(c(C(=O)NC5CCCC5)nn4CC(C)C)C3)[nH]c2c1	i
O=C(C[C@@H]1CCNC[C@@H]1Cc1cc(-c2ccccc2)on1)Nc1cccc(O)c1	i
Cc1ccnc(Nc2nc(-c3ccccn3)cs2)c1	i
CCOC(=O)c1ccc(NC(=O)c2cnc3scc(C)n3c2=O)cc1	i
COc1ccccc1/C=c1\sc2nnc(-c3ccc(C)cc3)n2c1=O	i
O=S(=O)(NCc1nc(CCc2ccccc2)n[nH]1)c1cccs1	i
CCS(=O)(=O)N1CCN(c2c(Cl)cccc2[N+](=O)[O-])CC1	i
Cc1cc(N2CCC(C)CC2)nc2ccc(NC(=O)C3CCCO3)cc12 (stereo not given)	i
Cc1ccc(-c2cc3c(nn2)-c2ccccc2C3=O)cc1	34%*
COc1ccc(C2=C/C(=C/c3cccc(OC)c3OC)C(=O)O2)c(OC)c1	34%*
SMILES	ST2 IL33 inh
Cc1ccccc1N1CCN(Cc2ccco2)CC1	i
CC1(C)CC(=O)C2=C(C1)c1c(ccc3ncccc13)NC2c1cccnc1 (stereo not given)	i
COc1cc([N+](=O)[O-])ccc1N1C(=O)c2c(C)nc3ccccc3c2C1=O	i
COc1ccccc1NC(=O)c1ccc(OCc2ccccc2)cc1	i
C=CCN1C(=Nc2cccnc2)SCC1(O)c1ccc(OC)cc1 (stereo not given)	61%*
Cc1nn(C)c(C)c1S(=O)(=O)NCc1nc(N2CCCC2)c2cc(Cl)ccc2n1	i
Cc1cc(C)c(NC(=O)CS(=O)(=O)c2cccc3nsnc23)c(C)c1	i
COc1ccc(CCn2nc(C(=O)N(C)C)c3c2CCN(Cc2ccc(C)o2)C3)cc1	i
COc1cc(/C=C2/C(=O)NN(c3ccc(C)c(Cl)c3)C2=O)ccc1OCc1ccccc1	48%*
COc1ccc(Br)cc1/C=C1\C(=O)Nc2ccc(Br)cc21	36%*
CCOC(=O)c1[nH]ncc1[C@@H]1C[C@H](NC(C)=O)C[C@H](CC(C)C)O1	i
Fc1ccccc1N1CCN(Cc2ccco2)CC1	i
Cc1cc(NC(=O)/C=C\c2ccc3c(c2)OCO3)nc2c1c(=O)oc1ccccc12	43%*
COc1ccc(-c2nc(-c3cccc([N+](=O)[O-])c3)no2)cc1OC	i
O=C(NC1CCCC1)c1ccc(Cl)cc1Cl	i
CC(=O)Nc1ccc(Nc2nc(C)cc(Nc3ccccc3)n2)cc1	i
Cc1ccccc1N1CCN(Cc2ccc(Br)s2)CC1	i
C(=C\c1cc(/C=C/c2ccccc2)ncn1)/c1ccccc1	i
CC(=O)N[C@H]1CC[C@]2(C)CC[C@@H]([C@H](C)C(=O)NCCN3CCCC3)[C@H](O)[C@H]2[C@@H]1C	i
CSc1ccc(-c2nc(CSCC(=O)NCc3ccc(C)cc3)c(C)o2)cc1	i
O=C(Nc1ccc2nc(-c3ccco3)c(-c3ccco3)nc2c1)N1CCOCC1	36%*
O=C(Nc1nc(-c2cc3ccccc3oc2=O)cs1)c1cc(=O)c2ccccc2o1	i
